Reference: PMC7819943, “Rice protein-binding microarrays: a tool to detect cis-acting elements near promoter regions in rice”
Whole data set: some 39,000 sequences, median “fluorescence intensity (a.u.)” near 4,300, cut for the highest 2% near 39,000. Many of the other results were omitted from the sample, so the highest values are more common in it than they were.

Each sequence was assayed against T1, OsSMF1 (Oryza sativa, UniProt Q6ZLB0 1-436) (assay: protein-binding microarray (RPBM); PBS, 2% BSA, 51.3 ng/ul salmon testes DNA, 50 uM zinc acetate, 200 nM TF, 25 C, 1 h; high values mean tight binding). Details: protein: recombinant; tags: N-terminal polyhistidine and DsRed monomer fusion (pET32a); chain copies: 2; label: CyDye5-dUTP incorporated in the synthesized complementary strand; 3' TTTTT single-stranded linker to array surface; dsDNA, one strand shown.
T1 sequence: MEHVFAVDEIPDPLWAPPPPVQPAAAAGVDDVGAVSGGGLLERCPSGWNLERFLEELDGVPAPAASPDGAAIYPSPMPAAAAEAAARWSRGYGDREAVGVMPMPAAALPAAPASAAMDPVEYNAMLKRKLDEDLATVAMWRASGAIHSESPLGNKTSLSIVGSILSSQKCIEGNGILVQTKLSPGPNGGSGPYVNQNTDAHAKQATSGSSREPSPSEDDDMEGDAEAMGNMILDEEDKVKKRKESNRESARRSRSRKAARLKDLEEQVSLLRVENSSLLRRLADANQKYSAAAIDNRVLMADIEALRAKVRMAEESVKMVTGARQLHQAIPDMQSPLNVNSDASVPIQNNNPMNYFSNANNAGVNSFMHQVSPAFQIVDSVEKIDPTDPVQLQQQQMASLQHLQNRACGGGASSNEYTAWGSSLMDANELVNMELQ
Procedure, shortened: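 An Axon 4000B scanner gave the binding signal as per-feature fluorescence intensity in arbitrary units. This followed washing of a custom Agilent array that had been incubated for 1 h at 25 °C with 200 nM protein in PBS, 2% BSA, salmon testes DNA and 50 µM zinc acetate. The proteins were transcription factors fused at the N-terminus to polyhistidine and DsRed, expressed in E. coli BL21-CodonPlus and purified on Ni–NTA.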

Sequence	binding signal
GGCCCACGTGGGTCCCACACTGACTCAGCTGCCACGTGGGCGGAGTCACCTAGTGCAG	38600 fluorescence intensity (a.u.)
CATATCCTCAAGTAGAATTCAAATCCAGTCACATTGCCACCGGAGTCACCTAGTGCAG	4130 fluorescence intensity (a.u.)
GCTACACTTAACGCTGTCCACAACTCCACATACGCGTTACCGGAGTCACCTAGTGCAG	3330 fluorescence intensity (a.u.)
GAGATCGAACATCGATGCAGCCCCGCGTCAGGTGCCAAGTCGGAGTCACCTAGTGCAG	3510 fluorescence intensity (a.u.)
CGTATCTCATCTTTTCGTTTATACTTATACTTATCAGTCACGGAGTCACCTAGTGCAG	3230 fluorescence intensity (a.u.)
CATTATACATGTGTCATGTGTATTCGACTTCTGTGCTGCCCGGAGTCACCTAGTGCAG	4750 fluorescence intensity (a.u.)
GATATCATGTAGGAGTAGTAGTTGTTATGTGTGTGGGCTACGGAGTCACCTAGTGCAG	13000 fluorescence intensity (a.u.)
ACCGACGCGGACAGCCACAGTCCAGTCACACACCACACCACGGAGTCACCTAGTGCAG	5320 fluorescence intensity (a.u.)
GCCGCCGCCGCCGTCTGCACCCGCGTCAGCGCTCCACAAACGGAGTCACCTAGTGCAG	3440 fluorescence intensity (a.u.)
AGTTCCTAATATTTCTCAATGTATATATGTACTCATTCCTCGGAGTCACCTAGTGCAG	3800 fluorescence intensity (a.u.)
CTCATCGTCCTCCACGTGTCCACCCATACACGTGTCGCCACGGAGTCACCTAGTGCAG	29800 fluorescence intensity (a.u.)
TTCGTGGCGGCTCCTCCTGTGCCATGGCCGCCGATGGTGACGGAGTCACCTAGTGCAG	3320 fluorescence intensity (a.u.)
GCACCTCGCAATATCCATGGTCCCCGCTGCCCGTGGACTCCGGAGTCACCTAGTGCAG	41200 fluorescence intensity (a.u.)
GCCTAATTACATCATGATTTGACAATGTTGTGCTACAGTACGGAGTCACCTAGTGCAG	4210 fluorescence intensity (a.u.)
GATTCAAGGTTGAGAGGACCTAAGATGTCCAATGATGTGTCGGAGTCACCTAGTGCAG	3470 fluorescence intensity (a.u.)
GAGCAGAAAGACGCGGCTTCTCGAGAGTTCCAAGTTCCAACGGAGTCACCTAGTGCAG	45200 fluorescence intensity (a.u.)
CTCCGTCCACTGGACAGGGCAGAGGCTGCCTACCAGACACCGGAGTCACCTAGTGCAG	4640 fluorescence intensity (a.u.)
ACATTCTAGCCATTCATTCTTCACACCTCATTTAATCCTACGGAGTCACCTAGTGCAG	3280 fluorescence intensity (a.u.)
GGGCACTCGAACCATCTAGTGCAGACGTGGTAACTGGCGCCGGAGTCACCTAGTGCAG	5510 fluorescence intensity (a.u.)
GAGGAAGAACCTTACGCTCAAACGAAACGGAACCAGTAGGCGGAGTCACCTAGTGCAG	55100 fluorescence intensity (a.u.)
GATTAAATGGAAGAGAGAATGAATAATTAAGATTTAAAGACGGAGTCACCTAGTGCAG	27400 fluorescence intensity (a.u.)
TGCTATGCATACGACTCAGCTGTCCGACTCATGTATGAATCGGAGTCACCTAGTGCAG	3720 fluorescence intensity (a.u.)
TACTTCTTCTAAATGCTATAGCCAGGGAATGCAAACGAGACGGAGTCACCTAGTGCAG	42000 fluorescence intensity (a.u.)
GGGCCCCTCCCAAATCTCCCATGGTTCCATCCATCCCCATCGGAGTCACCTAGTGCAG	3890 fluorescence intensity (a.u.)
GAGTATTTGGCATGGTTGTAGCGTTGGTGACCTGAGTCATCGGAGTCACCTAGTGCAG	7270 fluorescence intensity (a.u.)
CTATTGCAAATTGCAATGCTGTATATGCACTTCATTAGAACGGAGTCACCTAGTGCAG	54100 fluorescence intensity (a.u.)
CCTCGTCGCCGCGTCACGGCGTCAGCTCGCCGCTCTAGGGCGGAGTCACCTAGTGCAG	4820 fluorescence intensity (a.u.)
TTGTGACTTGATTTATCATCAAATGTTCTTTAAACATGACCGGAGTCACCTAGTGCAG	3540 fluorescence intensity (a.u.)

Sequence	binding signal
GCCCTCCCTGTCATCCCCGTCACCCATCCTGCCTGCTTTTCGGAGTCACCTAGTGCAG	8530 fluorescence intensity (a.u.)
CACTGCCCATTCGCCACGTCCCCTAACGCTCCAGGTTTATCGGAGTCACCTAGTGCAG	11800 fluorescence intensity (a.u.)
CCGGCCACCGCCCTCCCGCCGCACGGGCCACCGGCCACCGCGGAGTCACCTAGTGCAG	3460 fluorescence intensity (a.u.)
GAACGGAACGCAACGTGCGGAGAGAGAGCGAGAGAGAAGCCGGAGTCACCTAGTGCAG	30600 fluorescence intensity (a.u.)
GCCACTTGCCCAGGTCACGCACACATTATTGAGCGAGCGACGGAGTCACCTAGTGCAG	4590 fluorescence intensity (a.u.)
ATAGCCCAACTCGAATCAATCCACGTCTCCACCGTTCATCCGGAGTCACCTAGTGCAG	3360 fluorescence intensity (a.u.)
TTTTACATGATTGGATGACAAAGCCTATTTCGTTTTGTTGCGGAGTCACCTAGTGCAG	5400 fluorescence intensity (a.u.)
TGGAAAGAATACAGTATGATATGGTCTTATTTTGTCTGCCCGGAGTCACCTAGTGCAG	41200 fluorescence intensity (a.u.)
ATCTTGATATCTGCAACATAAAATGTAACATCAGATTTAACGGAGTCACCTAGTGCAG	39500 fluorescence intensity (a.u.)
AGAATTCCGTGATACGCGCATACGCGTCGACAAGAGAAATCGGAGTCACCTAGTGCAG	3280 fluorescence intensity (a.u.)
CAATAAACCGGTGGTTGGACCGGTCCAACCAATAAACCAGCGGAGTCACCTAGTGCAG	43900 fluorescence intensity (a.u.)
AGTATGCTTTTCTTAACGATGACGTCAGCATACACCTCGGCGGAGTCACCTAGTGCAG	45200 fluorescence intensity (a.u.)
ACAAGAGCCAGCGCGGCGTGTGTGCGCGATTTCTCTCTTCCGGAGTCACCTAGTGCAG	3210 fluorescence intensity (a.u.)
CACTTGGTAATTACTTCTACTATGTCATCCTTATCATAATCGGAGTCACCTAGTGCAG	3200 fluorescence intensity (a.u.)
TTATTATTATTGGATGGTTAGATGACAAATCCAACCTCACCGGAGTCACCTAGTGCAG	3640 fluorescence intensity (a.u.)
TCTCTCTCATCCTTCCAATCGATCTCCTCGACCTGCTATGCGGAGTCACCTAGTGCAG	3440 fluorescence intensity (a.u.)
TATGGATGGGTTTTATTAATAGTCTACGTTTAATATTTATCGGAGTCACCTAGTGCAG	4490 fluorescence intensity (a.u.)
GAAGGCGGCGCGGAAGTCGGCGCCGGCGACCGGCGGCGTGCGGAGTCACCTAGTGCAG	9120 fluorescence intensity (a.u.)
TAGATTGCTTTTCAGTGAAACTACGTGCACATATGCATGCCGGAGTCACCTAGTGCAG	3250 fluorescence intensity (a.u.)
TTAATTATTAAATTCTTTTCACTGTCTACTACTTGTTCCGCGGAGTCACCTAGTGCAG	22300 fluorescence intensity (a.u.)
GAAAGTTGCTGCGAACATACGTGATGACGCGACTAAAGCTCGGAGTCACCTAGTGCAG	5210 fluorescence intensity (a.u.)
CATGTACACACCCACAGTCATCTGCTCATGTTTTCACGGTCGGAGTCACCTAGTGCAG	3630 fluorescence intensity (a.u.)
CTTTTGCTCACATGGCGTGCCACCGTGGCGTGCCCGCATGCGGAGTCACCTAGTGCAG	16200 fluorescence intensity (a.u.)
AAAGAGATTATGCGGATATGCCCTTGCAAACCGGGGCAGTCGGAGTCACCTAGTGCAG	49900 fluorescence intensity (a.u.)
CGCACTTCCGTCGCCTCCCCGCATCGCGTCGTACAACGGGCGGAGTCACCTAGTGCAG	18300 fluorescence intensity (a.u.)
ATGAAATGGACCTCAAGATCGAGTCATGACAAGACAACGGCGGAGTCACCTAGTGCAG	4150 fluorescence intensity (a.u.)
AGCCGCGGTCACGCACGCCACGCGTTCGATCGATCGATCACGGAGTCACCTAGTGCAG	4120 fluorescence intensity (a.u.)
